About 100 (0.17%) of roughly 58,000 compounds were called active. The sample holds actives, similar compounds and a random draw of the others, so the mix is not that of the screen. Values without a mark were called inactive. No stated cut-off is given here; in the data, active means inhibition above about 45%; inactive means the rest.
target: Procathepsin L (Homo sapiens) (UniProt P07711); assay: inhibitors of human cathepsin L, biochemical (AID 460); settings: purified cathepsin L, fluorogenic substrate, fluorescence; stronger effect = higher value;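 tested at 10 µM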;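 further: 0% = enzyme with no compound and 100% = no enzyme blank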
Sequence (P07711 114-288 limits assumed): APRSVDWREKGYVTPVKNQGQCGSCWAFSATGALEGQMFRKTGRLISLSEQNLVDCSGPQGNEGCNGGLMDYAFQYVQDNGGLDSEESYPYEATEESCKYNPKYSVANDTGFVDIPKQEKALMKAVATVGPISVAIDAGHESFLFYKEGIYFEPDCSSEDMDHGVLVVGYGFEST
Sequence (P07711 292-333 limits assumed): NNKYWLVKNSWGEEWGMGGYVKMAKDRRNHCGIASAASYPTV

Structure (SMILES) | inhibition
NS(=O)(=O)c1ccc(CCNC(=O)Nc2ccc(Cl)cc2)cc1 | 0.5%
COc1ccc(NC2CC(=O)N(C)C2=O)cc1 (stereo not drawn) | 4.64%
CCn1cc(C(=O)NCc2ccc(OC)cc2OC)c(=O)c2ccc(C)nc21 | -0.88%
CCC(=O)Nc1nc(OC)cc(OC)n1 | -4.97%
COc1ccc(CCN=C2SCC(=O)N2C)cc1OC | 11.7%
COc1cc(-c2nn3c(-c4cccc(C)c4)nnc3s2)cc(OC)c1OC | 0.7%
Cn1c(=O)n(CCc2ccccc2)c(=O)c2c1nc1n2CCCN1c1ccccc1 | 0.95%
O=C(NC1CCCC1)c1ccc(Br)s1 | -2.98%
CSCCC(NS(=O)(=O)/C=C/c1ccccc1)C(=O)N1CCC(C)CC1 (stereo not drawn) | 7.86%
N#Cc1c(NC(=O)CCCN2C(=O)c3ccccc3C2=O)oc(-c2ccccc2)c1-c1ccccc1 | 4.96%
CCCN1CCN(CCCNC(=O)CN2C(=O)COc3ccccc32)CC1 | -8%
CSc1cccc(NC(=O)C2CCCN2S(=O)(=O)c2ccc3c(c2)CCC(=O)N3)c1 (stereo not drawn) | 7.66%
CC(=O)Nc1ccc(S(=O)(=O)N2CCN(C3CCCCCCC3)CC2)cc1 | 7.05%
CC(=O)Oc1cc2c(C(=O)NCCN3CCOCC3)c(C)oc2c2ccccc12 | -9.79%
c1ccc(-c2noc(-c3cccs3)n2)nc1 | 0.38%
Fc1c(F)c(C(F)(F)F)c(F)c(F)c1N1CCN(c2ccc3nnc(C(F)(F)F)n3n2)CC1 | -17%
O=C(c1ccccc1)c1ccc2nc(N3CCCCC3)c3nncn3c2c1 | -3.17%
CCOc1cc(/C=N/O)cc(Br)c1OC | 2.18%
CN(C(=O)COc1ccccc1)c1nnc(-c2ccncc2)s1 | -26.7%
Cc1cc2cc(CNC(=O)c3ccc(S(=O)(=O)N4CCOCC4)cc3)ccc2[nH]1 | 4.06%
O=C(/C(=N\O)n1cncn1)c1ccc(Br)cc1Br | 5.57%
CC1CCN(Cc2nc3c(c(=O)n(C)c(=O)n3C)n2Cc2cccc3ccccc23)CC1 | 0.14%
O=C(CCCC(=O)N(CC(=O)NC1CCCC1)Cc1ccccc1Cl)Nc1ccccn1 | 9.21%
Cc1ccc2nc3n(c(=O)c2c1)CCC3 | 14.4%
CCOC(=O)C1(C(F)(F)F)N=C(N(C)C)OC(N(C)C)=N1 | -0.15%

Structure (SMILES) | inhibition
CCn1c(SCC(=O)Nc2nc3ccc(OC)cc3s2)nnc1-c1ccoc1C | 19.9%
CN(Cc1ccccc1)Cc1ccccc1F | 6.62%
Cn1c(=O)c2cn(-c3cccc4ccccc34)cc2n(C)c1=O | 6.9%
CC(C)c1ccc(OCC(O)Cn2cnc3ccccc32)cc1 (stereo not drawn) | -5.57%
CCOC(=O)C(CC)Sc1ncnc2c1nnn2-c1ccc(F)cc1 (stereo not drawn) | 7.22%
COc1ccccc1-c1cc(C(=O)N2CCCCC2)no1 | -3.35%
CCC1CCCCN1CCNS(=O)(=O)c1ccc2c(c1)CCN2C(C)=O (stereo not drawn) | 12.7%
Cc1ccc(C2CC(c3cccc(Br)c3)n3nc(N)nc3N2)cc1 (stereo not drawn) | 19.9%
NC(=O)c1ccsc1NC(=O)c1ccco1 | 3.89%
CCC(=O)Nc1ccc(C(=O)CSc2nnc(CNc3ccc(Cl)cc3)o2)cc1OC | 9.8%
COC(=O)c1cc(OC)c(OC)cc1NC(=O)C1CCCO1 (stereo not drawn) | 17.4%
CCOc1cc(C)c(Cl)cc1S(=O)(=O)n1nnc2ccccc21 | 3.04%
CC(=O)N1CC2(C)CN(C(C)=O)CC(C)(C1)C2=O | -7.32%
O=c1cc(O)nc(SCc2ccccc2Cl)[nH]1 | -2.97%
CC(C)c1ccc(NS(=O)(=O)c2cn(C)c(=O)n(C)c2=O)cc1 | 12.5%
CCOC(=O)c1ccc(NC(=O)CSc2nnc(COc3ccccc3OC)n2C)cc1 | -5.46%
C=CCn1c(=N)n(CC(O)COc2ccc(OC)cc2)c2ccccc21 (stereo not drawn) | 0.78%
CCOCCOC(=O)C1=C(C)N(C)C(=O)NC1c1ccccc1F (stereo not drawn) | -0.79%
CCOC(=O)c1c(C)nc(-c2ccccc2)nc1NC(=O)C(C)C | 22.7%
Clc1ccccc1CSc1nnc(-c2ccco2)c(-c2ccco2)n1 | 49.7% (active)
CCS(=O)(=O)N1CCN(C(=O)c2cccs2)CC1 | 3.99%
Cc1ccc(C2CC(=O)NC(SCC(=O)OCc3ccccc3)=C2C#N)o1 (stereo not drawn) | 1.51%
Cc1cc(NC(=O)c2cnn3cccnc23)n(-c2ccccc2)n1 | 1.38%
COc1ccc(-c2nc(CS(=O)CC(=O)NCc3ccccn3)c(C)o2)cc1 (stereo not drawn) | 32.3%
CCN(Cc1ccccc1)C(=O)CSc1nc(C)cc2c1C(=O)OC2 | 5.38%

Structure (SMILES) | inhibition
CC1(C)CC(=O)C(C=NCc2cccnc2)=C(O)C1 | 3%
CCc1nnc(NC(=O)CCC(=O)O)s1 | 3.51%
Cc1ccc(C2(c3ccc(C)cc3)NC(=O)N(Cc3c(C)noc3C)C2=O)cc1 | 13.3%
Cc1cc(OCCN2CCCC2)ccc1C(C)C | 3.61%
COc1ccc(OC)c(S(=O)(=O)N(C)CC(=O)N2CCN(c3ccccc3)CC2)c1 | -0.18%
CC(C)CCNC(=O)C1CCCN(S(=O)(=O)c2ccc(F)cc2)C1 (stereo not drawn) | 9.49%
COc1cccc(N2C(=O)C3CCCN3C2c2ccc(F)cc2)c1 (stereo not drawn) | -5.29%
C=CCNC(=O)c1ccc(C)c(Br)c1 | 21.6%
COc1ccc(-c2nnc(SC(C)C#N)o2)cc1 (stereo not drawn) | 9.86%
OC(COc1cccc2ccccc12)CN1CCN(c2ccccn2)CC1 (stereo not drawn) | 7.74%
CC(C)CCNC(=O)CN(C(=O)Cn1nnc(-c2ccc(F)cc2)n1)C1CCCC1 | 12.4%
COc1ccc(Cn2cccc(NC(=O)Nc3ccc(C#N)cc3)c2=O)cc1 | -10.3%
CC(=O)Nc1nc(C)c(Cc2ccccc2)c(=O)[nH]1 | -7.6%
CCOC(=O)c1ccc(COC(=O)c2cc(=O)[nH]c3ccccc23)o1 | 2.07%
CC1=NC2(CCCc3c2no[n+]3[O-])N(O)C1(C)C (stereo not drawn) | 1.32%
Cc1nnc(NC(=O)CSc2nccn2-c2cccc(C)c2C)s1 | 3.56%
COCc1cc(C)nc(SCC(=O)Nc2cccc(C)c2)c1C#N | 10.9%
Cc1nnc(SCC(=O)N(C(C)C)C(C)C)nc1C | 6.66%
O=C(NCCCNC(=O)NC1CCCCC1)NC1CCCCC1 | 4.27%
CCOc1cccc(-c2nn3c(-c4ccccn4)nnc3s2)c1 | 20.7%
CCOC(=O)N1CCN(C(=O)CN(C2CCCCC2)S(C)(=O)=O)CC1 | -8.17%
CCOC(=O)C(CCOc1cccc(CC)c1)C(=O)OCC | 20.3%
COc1ccc(C2CC(c3ccccc3)Nc3ncnn32)cc1 (stereo not drawn) | 20.2%
CCOC(=O)C1CCc2nc3ccccc3c(=O)n21 (stereo not drawn) | 17.4%
COC(=O)C(C)C1Sc2ccccc2NC1=O (stereo not drawn) | -1.59%

Structure (SMILES) | inhibition
C=CCn1c2ccccc2c2nnc(SC(CC)C(=O)Nc3nc(C)c(C(=O)OCC)s3)nc21 (stereo not drawn) | -6.76%
CCOC(=O)CCc1c(C)c2ccc(OCc3nn[nH]n3)c(C)c2oc1=O | -20.7%
CC(=O)Oc1ccc2c(C)c(CC(C)O)c(=O)oc2c1 (stereo not drawn) | -70.3%
COc1ccc(OCCCON2C(=O)c3ccccc3C2=O)cc1 | -4.83%
COc1ccc(-c2ccnc(SCC(=O)N3CCOCC3)n2)cc1 | 11.9%
Cc1c(C(=O)N2CC(C)OC(C)C2)sc2nc(-c3ccccc3)cn12 (stereo not drawn) | 23%
CC(=O)N=c1ncn(CC(COC(C)=O)OC(C)=O)c2nc[nH]c12 (stereo not drawn) | -1.89%
Fc1ccc2[nH]c3c(N4CCN(Cc5ccc6c(c5)OCO6)CC4)ncnc3c2c1 | -9.64%
Cc1cc(Cl)c(S(=O)(=O)NCCC(=O)O)cc1OCC(N)=O | 4.48%
c1ccc2[nH]c(-c3nc4ccccc4[nH]3)nc2c1 | 3.52%
CC(C)NS(=O)(=O)c1ccc(OCC(=O)Nc2ccc3c(c2)OCCO3)cc1 | 16.4%
CCCOc1ccc(CN(CCO)CCO)cc1C(=O)OC | 8.62%
COC(=O)C1=C(C)N(C)C(C)=C(C(=O)OC)C1c1cccc(Br)c1 | 10.9%
Cc1ccc(-n2nc3c(c2NC(=O)c2ccc4c(c2)OCO4)CSC3)c(C)c1 | -0.76%
CCC(C)n1[nH]c(=O)c2c(C)cc(C)nc21 (stereo not drawn) | 12.4%
Cc1cc(C(F)(F)F)nn1-c1nc(-c2ccco2)cc(C(F)(F)F)n1 | 1.46%
Cc1ccc(C)c(N(CC(=O)NCc2ccco2)C(=O)CCC(=O)Nc2ccccn2)c1 | -0.88%
CCN(CC)CCCNC(=O)c1cc(-c2cccc(Cl)c2)on1 | 10.3%
O=C(CN1C(=O)CCC1=O)Nc1ccc(S(=O)(=O)N2CCOCC2)cc1 | 5.22%
O=C(CCN1C(=O)C2C3C=CC(C3)C2C1=O)Nc1ccccc1F (stereo not drawn) | -4.07%
CC(NC(=O)Nc1ccccc1)c1ccccc1 (stereo not drawn) | 1.63%
c1ccc2c(c1)OCC(CNc1ncnc3nc[nH]c13)O2 (stereo not drawn) | 81.5% (active)
CCCCC(CC)C(=O)Nc1ccc(Cl)cn1 (stereo not drawn) | 1.2%

From PubChem BioAssay AID460 (PCMD, 2006)
